EPAC1 agonist: qHTS for Agonist of cAMP-regulated guanine nucleotide exchange factor 3 (EPAC1): primary screen | Potency, µM (titrated, usually from 154 µM), usual class: activators | Rap guanine nucleotide exchange factor 3 (Homo sapiens), O95398 | 360,000 tested, 0.073% active | EPAC1 agonist qHTS, biochemical assay; response scale: 100% = response to 6.5 mM cAMP; further: nearly all actives have a fitted effect of over 60% in size
Target sequence (O95398 whole entry, looked up): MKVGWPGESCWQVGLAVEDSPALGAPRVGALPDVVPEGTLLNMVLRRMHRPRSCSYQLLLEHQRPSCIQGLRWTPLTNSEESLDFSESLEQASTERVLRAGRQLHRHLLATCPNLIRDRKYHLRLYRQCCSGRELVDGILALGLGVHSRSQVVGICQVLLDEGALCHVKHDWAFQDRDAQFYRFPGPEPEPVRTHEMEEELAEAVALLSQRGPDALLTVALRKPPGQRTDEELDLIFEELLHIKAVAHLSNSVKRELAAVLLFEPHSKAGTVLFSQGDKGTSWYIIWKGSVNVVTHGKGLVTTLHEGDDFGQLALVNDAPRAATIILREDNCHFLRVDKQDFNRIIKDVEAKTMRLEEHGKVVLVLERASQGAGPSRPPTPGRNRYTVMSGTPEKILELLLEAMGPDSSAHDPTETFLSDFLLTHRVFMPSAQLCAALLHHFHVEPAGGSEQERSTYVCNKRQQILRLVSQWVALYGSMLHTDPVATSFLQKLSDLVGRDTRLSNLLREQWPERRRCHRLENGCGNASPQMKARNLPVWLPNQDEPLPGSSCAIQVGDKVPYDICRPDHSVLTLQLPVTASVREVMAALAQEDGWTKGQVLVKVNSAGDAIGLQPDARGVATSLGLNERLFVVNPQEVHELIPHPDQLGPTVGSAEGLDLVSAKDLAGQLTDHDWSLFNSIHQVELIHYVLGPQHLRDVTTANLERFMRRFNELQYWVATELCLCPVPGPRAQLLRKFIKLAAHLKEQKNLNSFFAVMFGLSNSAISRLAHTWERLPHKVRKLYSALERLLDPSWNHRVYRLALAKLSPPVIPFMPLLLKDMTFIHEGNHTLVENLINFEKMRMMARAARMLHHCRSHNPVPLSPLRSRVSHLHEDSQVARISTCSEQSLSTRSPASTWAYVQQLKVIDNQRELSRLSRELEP
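Nucleotide exchange assay: 100 nM EPAC1 with 250 nM Rap1B loaded with BODIPY-GDP and 50 uM GDP, room temperature. Fluorescence (480/540 nm) read every 5 min for 30 min; signal change normalized to 6.5 mM cAMP as full agonist.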
EPAC2 agonist: qHTS for Agonist of cAMP-regulated guanine nucleotide exchange factor 4 (EPAC2): primary screen; Rap guanine nucleotide exchange factor 4 (Homo sapiens), Q8WZA2; EPAC2 activation, biochemical qHTS; response scale: 100% = 6.5 mM cAMP response; Potency, µM (series often up to 154 µM), usual class: activators; 360,000 tested, 0.079% active; further: nearly all actives have a fitted effect of over 50% in size
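qHTS, titration series. 100 nM EPAC2 / 250 nM Rap1B-BODIPY-GDP / 50 uM GDP; RT; ex 480/em 540 nm, 5-min reads to 30 min. Norm. to 6.5 mM cAMP = activation.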
EPAC1 antagonist: qHTS for Antagonist of cAMP-regulated guanine nucleotide exchange factor 3 (EPAC1): primary screen | EPAC1 GEF assay, Rap1b-BODIPY-GDP exchange fluorescence | Potency, µM (doses to about 115 µM), most hits filed as inhibitors | 360,000 tested, 0.14% active | AID 720709, 2013; further: nearly all actives have a fitted effect of over 50% in size
EPAC2 antag: qHTS for Antagonist of cAMP-regulated guanine nucleotide exchange factor 2 (EPAC2): primary screen; Potency, µM (top dose mostly 114 µM), most hits filed as inhibitors; Rap guanine nucleotide exchange factor 4 (Homo sapiens), Q8WZA2; EPAC2 GEF exchange of Rap1B-BODIPY-GDP, fluorescence; AID 720708, 2013; 360,000 tested, 0.18% active; further: nearly all actives have a fitted effect of over 45% in size
Numbers stand for hits; – = inactive; ? = inconclusive. Only some compounds are listed: those with a hit (about 0.39% of all), similar ones and a draw of the others. The call rests on the fitted dose curve; in most records, active means well fitted curve in the direction sought with a large enough effect; inconclusive means small, poorly fitted or top-dose-only effect, or another doubt; inactive means no such curve, though single readings can be large; an effect the other way counts as inactive or inconclusive.

SMILES	EPAC1 agonist	EPAC2 agonist	EPAC1 antagonist	EPAC2 antag
CCCCCCCCCCCCN1[C@@H](CC(=O)O)c2cc(C(F)(F)F)ccc2S1(=O)=O	–	–	79.4µM	?
O=C(O)c1cccc(N2C(=O)c3cc([N+](=O)[O-])cc4cc([N+](=O)[O-])cc(c34)C2=O)c1	–	–	–	50µM
CC(O)(c1cccc(F)c1)c1nc(-c2ccc3ccccc3c2)cs1 (centres undefined)	–	–	–	–
Cc1nc2ccccc2c(=O)n1/N=C/c1ccccc1O	–	–	79µM	–
CCCn1c(=N)c(C#N)cc2c(=O)n3ccccc3nc21	–	–	–	–
COCCCn1c(=O)/c(=C\c2ccccc2OC(C)C)s/c1=C(/C#N)C(=O)Nc1ccc(C(=O)O)cc1	112µM	–	–	–
O=c1c(/C=C(\O)c2ccc(F)cc2)nc2ccccc2n1-c1ccccc1	–	100µM	–	–
O=C(Nc1cc(C(=O)Nc2ccccc2C(=O)O)cc(C(=O)Nc2ccccc2C(=O)O)c1)c1ccccc1	–	–	10µM	–
NC(=O)c1cccc(-c2coc3c(C(=O)NCc4ccccc4)cccc23)c1	–	–	?	–
CCOC(=O)c1cc2c(ccn2C)n1CC(=O)N1CCN(c2ccc(F)cc2)CC1	–	–	–	–
CCOC(=O)C1=C(C)N=c2s/c(=C\c3ccc(OCC(=O)O)cc3)c(=O)n2C1c1ccc(OC(C)C)cc1 (centres undefined)	–	–	56.2µM	–
COc1ccc2c(Cl)cc(NC(=O)Nc3c(C)cccc3C)nc2c1	–	–	–	–
OC(c1ccc(Cl)c(F)c1)c1ncc(-c2cccc(C(F)(F)F)c2)[nH]1 (centres undefined)	–	–	–	–
CC(=O)NC(c1ccc(Cl)cc1)c1ccc2cccnc2c1O (centres undefined)	–	–	–	20µM
O=C(C[C@@H]1C[C@H]2c3cc(NC(=O)C4CCC4)ccc3O[C@H]2[C@@H](CO)O1)NCc1ccc(-c2ccccc2)cc1	–	–	–	–
CCCCn1c(=O)[nH]c2nc3cc(N)ccc3nc2c1=O	100µM	100µM	–	–
CC1(c2nc3ccccc3[nH]2)CCCC2=Nc3ccccc3CN21 (centres undefined)	–	–	–	–
COc1cc(/C=C2/NC(=O)NC2=O)cc(Br)c1OCc1ccc(C(=O)O)cc1	–	–	79.4µM	–
Cc1ccc(S(=O)(=O)/N=C2/NC(=O)/C(=C\c3cc(Br)cc(Br)c3O)S2)cc1	–	–	?	79µM
O=C(CC1c2ccccc2C=C(c2ccsc2)N1c1ccc(-c2cccnc2)cc1)C1CC1 (centres undefined)	–	–	–	–
CN(CCc1ccccn1)C(=O)Nc1ccc(F)cc1	–	6.3µM	–	–
CCOC(=O)C1CCCN(c2nc3ccccc3nc2C(C#N)C(=O)OC(C)C)C1 (centres undefined)	–	–	89µM	–
Cc1ccc(CNC(=O)c2cccc3c2C(=O)c2ccc(N4CCCCC4)cc2S3(=O)=O)cc1	10µM	56.2µM	–	–
CC1(C(=O)NCc2cccc3ccccc23)CCN1C(=O)Cc1ccc(-c2ccccc2)cc1 (centres undefined)	–	–	–	–
Cc1cccc(C)c1NC(=O)C1C(c2ccc3c(c2)OCO3)=Nc2ccccc2N1C(=O)c1cccc2ccccc12 (centres undefined)	–	–	–	–
SMILES	EPAC1 agonist	EPAC2 agonist	EPAC1 antagonist	EPAC2 antag
CC(NC(=O)c1cc(S(=O)(=O)N2CCOCC2)ccc1N1CCCC1)c1ccc(Cl)c(Cl)c1 (centres undefined)	56µM	–	–	–
N#C/C(=C/C1=C(N2CCOCC2)C(=C/c2cccc([N+](=O)[O-])c2)/CC1)C(=O)Nc1ccccc1F	–	–	–	79µM
COc1cc(-c2ccc(Nc3ccccc3C(=O)O)c(OC)c2)ccc1Nc1ccccc1C(=O)O	–	–	79.4µM	–
CCCc1[nH]c2ccc(C(=O)OC)cc2c1CCC	–	–	–	28.2µM
O=S(=O)(O)c1cccc(N=Nc2c(O)ccc3ccccc23)c1	–	–	–	35µM
S=c1[nH]nc(-c2cc(-c3ccccc3)n[nH]2)n1/N=C/c1ccc(Cl)cc1	–	–	–	–
O=C(Nc1ccc(S(=O)(=O)Nc2nccs2)cc1)c1cc(-c2ccccn2)nc2ccccc12	–	–	71µM	–
Cc1cc(Oc2ccc(Br)cc2)nc(SCC(=O)c2ccccc2)n1	–	–	–	–
O=C(N/N=C/c1ccc(-c2ccc(S(=O)(=O)Nc3ncccn3)cc2)o1)c1cc2ccccc2cc1O	–	–	13µM	–
CC(C)(C)c1cc(-c2csc(Nc3ccccc3)[n+]2Cc2ccc(C(=O)O)cc2)cc(C(C)(C)C)c1O	–	–	79µM	–
O=C1c2ccccc2C(=O)N1c1nc(-c2cccs2)cs1	–	–	?	56.2µM
N=C1/C(=C/c2cccs2)C(=O)N=C2SN=C(SCc3ccccc3)N12	–	–	79.4µM	–
COc1cccc(OC)c1OC(=O)/C=C/c1ccc(C)o1	–	–	–	56.2µM
COC(=O)C[C@H]1CC[C@H](NC(=O)Nc2ccccc2F)[C@@H](CO)O1	–	–	–	–
COc1ccc(C(NC(C)=O)c2cc(Cl)c3cccnc3c2O)cc1 (centres undefined)	–	–	–	?
Brc1ccc(-c2csc(-c3c[nH]c4ccccc34)n2)cc1	–	40µM	–	–
O=C(CSc1nc(-c2ccc(F)cc2)nc2ccc(F)cc12)Nc1cccc(C(=O)O)c1	–	–	71µM	–
CC(=O)NC(C)(c1ccccc1)c1nc(-c2cnc3ccccc3c2)cs1 (centres undefined)	–	–	–	–
COc1ccccc1N1CCN(c2ccc3c(c2)S(=O)(=O)c2cccc(C(=O)NCc4cccc(F)c4)c2C3=O)CC1	–	–	–	–
CCCN(CC(=O)Nc1ccccc1C)C(=O)c1oc2ccc(OCC)cc2c1C	126µM	–	–	–
COc1cccc(Nc2ccccc2C(=O)O)c1	–	–	?	–
CCCCOc1ccc(C(=O)NCC(=O)NCCCn2nc(C)cc2C)cc1	–	–	–	–
CCOc1ccc(C(=O)NNC(=O)CN2C(=O)NC3(CCCC3)C2=O)cc1	–	–	–	–
O=c1ccc(-c2ccccc2)nn1Cc1ccc(Cl)cc1	–	–	–	35µM

Compound activity: PubChem, National Center for Advancing Translational Sciences (NCATS)
